Results filed as inconclusive are left out. Calls of active or inactive are those of the source. Rule for the calls: active = hit-call score of the fitted dose curve at least 0.9, where 1 is the maximum; inconclusive = response in the unintended direction; inactive = score below 0.9.
molecular target: human Phosphoinositide 3-kinase alpha (PI3Ka), PIK3CA (gene 5290) (UniProt P42336); assay: NVS_ENZ_hPI3Ka: NovaScreen (NVS) Enzymatic Assay for human Phosphoinositide 3-kinase alpha (PI3Ka) (AID 2283196)
Description: NVS_ENZ_hPI3Ka is a biochemical, single-readout assay that uses extracted gene-proteins in a cell-free assay. Measurements were taken 1 hour after chemical dosing in a 384-well plate.NVS_ENZ_hPI3Ka is one of one assay component(s) measured or calculated from the NVS_ENZ_hPI3Ka assay. It is designed to make measurements of enzyme activity, a form of enzyme reporter, as detected with fluorescence intensity signals by Fluorescence and electrophoretic mobility shift technology.Data from the assay component NVS_ENZ_hPI3Ka was analyzed into 1 assay endpoint. This assay endpoint, NVS_ENZ_hPI3Ka, was analyzed in the positive analysis fitting direction relative to DMSO as the negative control and baseline of activity. Using a type of enzyme reporter, loss-of-signal activity can be used to understand changes in the enzymatic activity as they relate to the gene PIK3CA. Furthermore, this assay endpoint can be referred to as a primary readout, because this assay has produced multiple assay endpoints where this one serves a enzymatic activity function. To generalize the intended target to other relatable targets, this assay endpoint is annotated to the kinase intended target family, where the subfamily is phosphoinositol kinase.
Binding assays used specific radioligands (tritiated, iodinated) with non-radioactive competitive displacement ligands in agonist or antagonist protocols (as indicated) and various reference compounds and inhibitors to titrate specific binding to receptors and transporters. Most enzyme assays (CYPs, kinases, phosphatases, proteases, HDACs) used recombinant protein and specific substrates (fluorescence mostly, some colorimetric and radioactive) and inhibitors, followed by a biochemical separation of substrate and product. All assays for the biochemical HTS were initially run in duplicate at a single concentration (10 uM for CYP450 assays and 25 uM for all others). Assay-chemical combinations meeting a pre-defined threshold (e.g., 30% inhibition and other criteria defined below) were then run in singleton concentration-response format with maximum concentration of 20 uM for CYPs and 50 uM for all others. Each assay was run with positive and negative controls, and concurrent controls on every plate. The follow-up (secondary) screen tested active chemical-pairs in concentration series, as well as a few additional assays not tested in the primary screen, some selected negative inactives, and several cases re-run in the concentration series for confirmatory purposes.

Chain of human Phosphoinositide 3-kinase alpha (PI3Ka), PIK3CA (gene 5290) (P42336 whole entry, looked up): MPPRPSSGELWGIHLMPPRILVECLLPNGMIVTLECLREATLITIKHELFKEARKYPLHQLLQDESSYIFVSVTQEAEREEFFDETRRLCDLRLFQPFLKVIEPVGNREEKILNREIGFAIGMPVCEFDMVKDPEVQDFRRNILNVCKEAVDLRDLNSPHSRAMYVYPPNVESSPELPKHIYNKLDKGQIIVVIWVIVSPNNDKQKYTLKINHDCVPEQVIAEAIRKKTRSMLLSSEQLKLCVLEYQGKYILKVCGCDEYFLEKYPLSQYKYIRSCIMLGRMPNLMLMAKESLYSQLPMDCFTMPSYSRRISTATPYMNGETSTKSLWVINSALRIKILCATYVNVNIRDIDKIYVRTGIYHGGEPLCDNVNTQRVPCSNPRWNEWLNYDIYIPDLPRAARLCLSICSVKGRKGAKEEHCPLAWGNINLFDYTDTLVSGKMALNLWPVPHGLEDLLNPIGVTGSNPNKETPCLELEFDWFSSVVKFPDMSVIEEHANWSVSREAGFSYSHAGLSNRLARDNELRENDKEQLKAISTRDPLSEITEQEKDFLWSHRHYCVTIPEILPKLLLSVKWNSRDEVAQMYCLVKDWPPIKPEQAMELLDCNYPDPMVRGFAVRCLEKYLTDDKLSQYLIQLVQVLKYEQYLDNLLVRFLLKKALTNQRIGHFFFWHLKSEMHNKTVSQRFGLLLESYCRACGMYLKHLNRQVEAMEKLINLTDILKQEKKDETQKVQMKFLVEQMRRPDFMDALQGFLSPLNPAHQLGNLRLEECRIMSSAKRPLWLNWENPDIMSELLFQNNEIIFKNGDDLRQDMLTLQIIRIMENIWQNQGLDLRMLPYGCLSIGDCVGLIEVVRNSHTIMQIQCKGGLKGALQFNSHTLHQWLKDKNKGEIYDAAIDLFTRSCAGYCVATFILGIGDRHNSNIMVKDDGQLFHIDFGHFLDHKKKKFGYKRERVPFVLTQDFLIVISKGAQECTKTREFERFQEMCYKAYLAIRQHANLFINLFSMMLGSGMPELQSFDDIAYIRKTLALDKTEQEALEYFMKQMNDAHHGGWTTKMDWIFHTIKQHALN

Row | SMILES | outcome | AC50
1 | C=CC(=O)NC(C)(C)CC(C)=O | inactive | –
2 | O=C(O)C1(c2ccc3c(c2)OC[C@H](Cc2ccc(-c4ccccc4)cc2)[C@H]3O)CCCC1 | inactive | –
3 | CC(C)[N+](=O)[O-] | inactive | –
4 | CCC(C)(C#N)N=NC(C)(C#N)CC (stereo not given) | inactive | –
5 | O=[N+]([O-])c1ccc(Nc2ccccc2)cc1 | inactive | –
6 | O=C1c2ccccc2C(=O)C1C(=O)C(c1ccccc1)c1ccc(Cl)cc1 (stereo not given) | – | 16.8 µM (active)
7 | Oc1ccc(Cc2ccc(O)cc2)cc1 | inactive | –
8 | CC[N+](CC)(CC)CC | inactive | –
9 | Nc1nc(N)nc(Cl)n1 | inactive | –
10 | C=CCCl | inactive | –
11 | CCOC(=O)CCN(SN(C)C(=O)Oc1cccc2c1OC(C)(C)C2)C(C)C | inactive | –
12 | Cc1cc(C(C)(C)c2ccc(O)c(C)c2)ccc1O | – | 5.25 µM (active)
13 | O=c1oc2ccccc2c(O)c1C(CC(O)c1ccc(-c2ccc(Br)cc2)cc1)c1ccccc1 (stereo not given) | – | 5.19 µM (active)
14 | CCCCCCCCCCCCc1cccc(S(=O)(=O)O)c1 | – | 7.17 µM (active)
15 | Nc1c(Oc2ccccc2)cc(O)c2c1C(=O)c1ccccc1C2=O | – | 3.26 µM (active)
